Among the data in PubChem BioAssay AID2313 (Broad Institute, 2010) are inhibition values, retold here.

Among all 22,000 compounds or so, about 460 (2.1%) were called active. Inconclusive results (about 2%) are left out. The entries come from a sample that favours actives as a whole. A number with no mark means an inactive call.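 Rule for the calls: active = mean inhibition across valid replicates above about 65% (limit read from the data); inconclusive = mean under the limit, yet half or more replicates past it; inactive = the rest.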

In general, inhibition refers to the relative decrease from the control value, in per cent.

The assay can be described thus: Shh-driven Gli reporter inhibition – luminescence, Shh-LIGHT2 cells, Gli-luciferase, primary screen (AID 2313).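 Note: pathway switched on by Shh-conditioned medium diluted 1 in 25 in low serum.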 The following applies: 30 h, active compounds read high.
With `c1ccc2c(c1)[I+]c1ccccc1-2`, the inhibition is 88.8% (active).
In the case of `CCCCC/C=C\C/C=C\C/C=C\C/C=C\CCCCCC(=O)NCCO` it was -36.6%; in that of `CC=C1CN2C3CC1C1(C(=O)OC)C2CC2(c4ccccc4N(C)C32)C1O` (stereo not given), 11.9%.
For `CC(C)Nc1nc(Cl)nc(NC(C)C)n1`, the inhibition was -55.8%.
In the case of `COc1c(C(C)C)cc2c(c1O)[C@@]1(C(=O)O)CCCC(C)(C)C1CC2` (stereo not given in full) it was -14.7%.
In the case of `C[C@H]1CCC/C=C/C2C[C@H](O)C[C@H]2[C@H](O)/C=C\C(=O)O1` (stereo not given in full) it was 107% (active); in that of `O=C(c1ccccc1)C12CN3CN(CN(C3)C1)C2`, -5.62%; in that of `C[C@@H]1O[C@@H](O[C@@H]2C=C3CC[C@@H]4C(C[C@@H](O)[C@]5(C)[C@@H](c6ccc(=O)oc6)CC[C@]45O)[C@@]3(C)CC2)[C@H](O)[C@H](O)[C@H]1O[C@@H]1O[C@H](CO)[C@@H](O)[C@H](O)[C@H]1O` (stereo not given in full), -37.6%.
Take `C=CC(C)(C)c1cc2cc3c(cc2oc1=O)O[C@H](C(C)(C)O)C3`: the inhibition was -36.2%.
In the case of `CN(C)C(=O)Oc1cc(OC(=O)N(C)C)cc(C(O)CNC(C)(C)C)c1` (stereo not given) it was 33.4%.
In the case of `CC(C)[C@@]1(NC(=O)[C@@H]2CC3c4cccc5[nH]cc(c45)C[C@H]3N(C)C2)O[C@@]2(O)[C@@H]3CCCN3C(=O)[C@H](Cc3ccccc3)N2C1=O` (stereo not given in full) it was 21.5%; in that of `CC(C)c1c(CN(C)C(C)Cc2ccccc2)n(C)n(-c2ccccc2)c1=O` (stereo not given), -38.5%; in that of `CCCCC/C=C\C/C=C\C/C=C\CCCCCCC(=O)NCCO`, -2.94%.
In the case of `CCCCCCCCCCCCCC(=O)O[C@@H]1[C@@H](C)[C@@]2(O)[C@@H](C=C(CO)C[C@]3(O)C(=O)C(C)=C[C@@H]23)[C@@H]2C(C)(C)[C@]12OC(C)=O` it was 87% (active); in that of `COC(/C=C/CC/C=C/C(=O)O)C(O)C(C)C(O)/C(C)=C/C(C)C(=O)CCCC1CC(=O)NC(=O)C1` (stereo not given), -22.8%.
